Assay outcomes as filed in PubChem BioAssay.
Shown are actives, neighbours in structure and some others; about 2.6% of the full set was active somewhere.
APOBEC3A inh = human APOBEC3A DNA deaminase inhibition | P31941 | recombinant A3A, FAM/TAMRA ssDNA deamination fluorescence | inhibition, % at 20 µM | actives 0.41% (n = 330,000) | AID 493011;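 active = at least 40% inhibition at 20 µM here, with at most 30% in a related deaminase screen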;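 note: plate controls were A3A with DMSO for no effect and wells lacking A3A enzyme for full effect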
PHOSPHO1 block = PHOSPHO1 (human) inhibition; inhibition, % at 13.3 µM; recombinant PHOSPHO1, absorbance phosphatase assay; Q8TCT1; actives 1.1% (n = 290,000); in the data active = inhibition above about 60%
A3G deaminase = inhibitors of human APOBEC3G DNA deaminase. inhibition, % at 20 µM. actives 0.28% (n = 330,000). recombinant A3G, ssDNA deamination FAM/TAMRA fluorescence;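 active = inhibition of at least 40% at 20 µM, with no more than 30% in the related APOBEC3A deaminase screen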;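 note: plate controls were DMSO wells with A3G for no effect and wells lacking A3G enzyme for full effect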
eIF4H inh = inhibitors of RNA binding by human eIF4H; Q15056; eIF4H fluorescence polarization binding assay; inhibition, % at 35 µM; actives 0.94% (n = 290,000);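 note: calls also rest on retests at 20 µM and on dose response follow-up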
MLLE-PAM2 inh = blocks PAM2 peptide binding to the PABP1 MLLE domain; P11940; GST-MLLE / FITC-PAM2 fluorescence polarization; inhibition, % at 20 µM; actives 0.36% (n = 360,000); AID 588489; in the data active = inhibition above about 35%, passing the limit was not always enough;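 note: plate controls were DMSO wells with GST-MLLE for no effect and wells lacking GST-MLLE protein for full effect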
Target sequence (P11940 whole entry, looked up, the tested form may be a part): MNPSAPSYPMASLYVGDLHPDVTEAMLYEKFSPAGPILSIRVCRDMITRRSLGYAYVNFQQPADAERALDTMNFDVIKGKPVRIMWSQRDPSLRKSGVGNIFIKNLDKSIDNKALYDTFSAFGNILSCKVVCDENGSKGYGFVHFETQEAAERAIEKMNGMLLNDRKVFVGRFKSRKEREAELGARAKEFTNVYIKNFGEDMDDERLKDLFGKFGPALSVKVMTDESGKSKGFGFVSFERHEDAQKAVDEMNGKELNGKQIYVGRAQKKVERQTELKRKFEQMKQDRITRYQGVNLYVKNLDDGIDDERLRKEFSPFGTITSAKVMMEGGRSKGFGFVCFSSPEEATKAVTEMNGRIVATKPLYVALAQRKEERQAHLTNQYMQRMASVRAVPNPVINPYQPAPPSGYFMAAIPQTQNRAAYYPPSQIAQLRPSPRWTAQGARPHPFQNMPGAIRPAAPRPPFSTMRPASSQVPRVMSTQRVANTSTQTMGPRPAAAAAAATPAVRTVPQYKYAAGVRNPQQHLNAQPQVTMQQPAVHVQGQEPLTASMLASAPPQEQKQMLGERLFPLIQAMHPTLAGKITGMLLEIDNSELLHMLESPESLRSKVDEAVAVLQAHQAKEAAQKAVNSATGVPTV
PABP polyA inh = PABP-poly(A) binding inhibition; calls only at 35 µM; P11940; PABP-poly(A) RNA binding, fluorescence polarization; AID 2014; actives 1% (n = 290,000);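 note: calls also rest on retests at 20 µM and on dose response follow-up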
Numbers without * were called inactive; i = inactive; . = no result given; + = active, no number. Unless noted, the rule behind the calls is not given here.

SMILES | APOBEC3A inh | PHOSPHO1 block | A3G deaminase | eIF4H inh | MLLE-PAM2 inh | PABP polyA inh
N#CC1=C(c2ccc(-c3ccccc3)cc2)COC1=O | -3 | 19 | -7 | 28 | -42 | i
CCOC(=O)COn1c(=O)c(-c2cc3ccccc3o2)[n+]([O-])c2ccccc21 | -2 | 18 | -7 | 64 | 20 | +
C=C(C)c1cccc(C(C)(C)NC(=O)NCc2cccnc2)c1 | 0 | 41 | -11 | -13 | 7 | i
CCOC(=O)COn1c(=O)c(-c2ccc(F)cc2)[n+]([O-])c2ccccc21 | -2 | 31 | -7 | -8 | -13 | i
CCc1ccc(NC(=O)C(=O)N/N=C(\C)CC(=O)Nc2ccccn2)cc1 | -1 | -8 | -2 | 98 | 16 | +
Cc1ccnc2nc(C(=O)OCC(=O)c3c[nH]c4ccccc34)nn12 | 8 | 37 | -5 | -7 | -12 | i
COC(=O)c1cc(O)cc(OC)c1Oc1cc(C)cc(O)c1C(=O)O | 8 | 4 | 4 | 90* | -4 | +
C=CCn1c(C)cc(C(=O)CSc2nnc(Cc3ccccc3)o2)c1C | -3 | 88* | -4 | 20 | -35 | i
COCCn1nnnc1C(c1cc2c(C)cc(C)cc2[nH]c1=O)N1CCCCCC1 (stereo unspecified) | 4 | -18 | 7 | -2 | 18 | i
Cc1cccc(Nc2n[nH]c(=S)s2)c1C | -2 | 100* | 39 | -4 | 30 | i
Cn1ccnc1SCC(=O)Nc1ccc(Oc2ccccc2)cc1 | -2 | 84* | -4 | 1 | -3 | i
COc1cc(C(=S)N2CCC(C)CC2)ccc1O | -1 | 66* | -1 | 6 | 40* | i
Cc1ccc(NC(=O)CCNC(=O)c2ccccc2Cl)cc1S(=O)(=O)N1CCOCC1 | 0 | . | -1 | . | 1 | .
CSc1nc2oc3c(c2c2nncn12)CC(C)(C)SC3 | -6 | 78* | -8 | 32 | 45* | i
COc1ccc(Br)cc1/C=c1\sc2nc(-c3ccco3)nn2c1=O | 98 | -8 | 87 | 94* | 19 | +
COc1ccc2[nH]c(=O)c(CN(C(C)=O)c3cccc(C)c3)cc2c1 | -3 | -8 | -5 | -5 | -4 | i
CC(C)C(=O)Nc1ccc(NC(=S)NC(=O)c2ccc([N+](=O)[O-])cc2)cc1 | -3 | 18 | -5 | -9 | 42* | i
CCOC(CNC(=O)c1cccn2c(=O)c3c(C)c(C)sc3nc12)OCC | 2 | 34 | 0 | 3 | 9 | i
CCN(Cc1ccccc1)C(c1cc2cc(C)cc(C)c2[nH]c1=O)c1nnnn1CCOC (stereo unspecified) | -5 | 3 | -3 | -2 | 12 | i
NC1=NC(=O)S/C1=C\c1ccc(F)cc1 | 1 | 5 | -6 | 8 | 12 | i
Cc1ccc(S(=O)(=O)N(C)C)cc1NC(=S)NNC(=O)C(N)=O | -6 | 38 | -10 | 9 | -28 | +
S=c1[nH]nc(-c2cccnc2)n1/N=C/c1ccco1 | -1 | -94 | 36 | 9 | -36 | i
CCSc1nnc([C@@H]2CCCN2C(=O)OC(C)(C)C)o1 | 38 | 67* | 8 | -3 | -99 | i
COCCN(C(=O)Cc1cccs1)C(C(=O)NCc1ccc(OC)cc1)c1ccccc1 (stereo unspecified) | 5 | 22 | 1 | -8 | -13 | i
O=S(=O)(NC1=NCCCCC1)c1cc(F)ccc1F | -2 | . | -6 | . | 1 | .
SMILES | APOBEC3A inh | PHOSPHO1 block | A3G deaminase | eIF4H inh | MLLE-PAM2 inh | PABP polyA inh
O=C(CSc1nnc(C2CCCCC2)n1Cc1ccccc1)NCc1ccco1 | 5 | 76* | 2 | -8 | -63 | i
COc1ccc(OC)c(Nc2nc(-c3sc(NC(=O)C(C)(C)C)nc3C)cs2)c1 | 6 | 57 | -9 | 6 | 3 | i
CN(C)c1ccnc(-n2cccc2/C=N/OCc2cccc(F)c2)c1C#N | -6 | 25 | -7 | 4 | -8 | i
CCOc1cccc(-c2nnc(SCC(=O)Nc3cc(OC)cc(OC)c3)n2N)c1 | -3 | 3 | -4 | -2 | 8 | i
CN1CCN(C(=O)C2Cc3c(-c4cccc(F)c4)ccnc3O2)CC1 (stereo unspecified) | . | . | . | . | -1 | .
CN(C)CC(C)(C)CN=Cc1c(O)[nH]c2ccccc12 | 6 | 2 | 0 | -3 | -6 | i
c1ccc(Cc2noc(CN3CCC(CN4CCOCC4)CC3)n2)cc1 | 1 | 61* | -9 | -9 | -22 | i
CCOC(=O)C1=c2s/c(=C\c3ccncc3)c(=O)n2C(N)=C(C(=O)OC)C1c1ccncc1 (stereo unspecified) | -5 | 8 | -7 | 1 | 9 | i
COc1ccc(NC(=O)CCOc2ccc(C)cc2)c(OC)c1 | -5 | 14 | -4 | 0 | 2 | i
N#Cc1c(Sc2ncc(C(F)(F)F)cc2Cl)nsc1C/C=N\OCc1c(F)cccc1Cl | 1 | 79* | -6 | 18 | -55 | i
COc1ccc2c(c1)Cc1sc(NC(C)=O)nc1-2 | -3 | 17 | -5 | -1 | 37* | i
Cc1cc(NC(=O)CSc2nc(=O)cc(N)n2-c2ccc(Cl)cc2)no1 | 6 | 24 | -8 | -9 | 6 | i
CCN(C(=O)c1c(C)cc(=O)oc1C)c1ccc2c(c1)OCO2 | 3 | 18 | -1 | 3 | 0 | i
CC(C)c1ccc(NC(=O)C2CCCN2S(=O)(=O)c2ccccc2F)cc1 (stereo unspecified) | 0 | . | -4 | . | 2 | .
N/C(=N\c1nc(C(F)(F)F)cc(=O)[nH]1)Nc1ccc(Cl)cc1 | 2 | -14 | -4 | -6 | . | i
Cc1cc(NC(=O)CSc2nnc(-c3ccco3)n2Cc2ccccc2)no1 | 3 | 4 | 2 | -5 | -24 | i
O=C(CSc1nnc(-c2cc3ccccc3cc2O)n1Cc1ccco1)c1ccc(F)cc1 | 2 | 81* | -6 | -6 | -102 | i
O=C(CSc1nc2ccccc2n1CCc1ccccc1)NC1CCS(=O)(=O)C1 (stereo unspecified) | -3 | 97* | -6 | 11 | -95 | i
COc1ccc(-c2n[nH]c(=S)n2/N=C/C=C\c2ccccc2OC)cc1 | -2 | 66* | 0 | 2 | -25 | i
O=C1COc2ccc(C(=O)COC(=O)c3sc4ccccc4c3Cl)cc2N1 | 3 | -9 | 0 | -4 | -37 | i
NNC(=O)c1nc[nH]c1C(=O)Nc1ccccc1[N+](=O)[O-] | -2 | 4 | -3 | 55* | 6 | +
CC(=O)c1sc(NC(=O)C2CCCN2S(=O)(=O)c2ccccc2F)nc1C (stereo unspecified) | -1 | . | -3 | . | -5 | .
